Where “and” joins values, the source holds several entries; their conditions need not be identical. Equal values may be shown once. Records with an inconclusive call do not appear. A call without a number means that no potency is given here. More than one record can exist for a structure, and the calls need not agree. Calls of active or inactive are those of the source. Unless noted, calls follow the shape of the dose curve; as a rule, active = well fitted curve in the direction sought with a large enough effect in the repeat runs; inconclusive = weak or mixed curves; inactive = no such curve, though single readings can be large; an effect the other way counts as inactive or inconclusive.
Tests used:
[1] = qHTS assay to identify small molecule agonists of the vitamin D receptor (VDR) signaling pathway - cell viability counter screen (AID 743224); also: series mostly up to about 63 µM; nearly all actives have a fitted effect of over 50% in size
Procedure, shortened: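 Plated VDR-bla cells (4 h, 37C) received compound, incubated 16 h, then LiveBLAzer substrate 2 h RT; CellTiter-Glo added afterwards, luminescence read at 30 min.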

[2] = qHTS assay to identify small molecule antagonists of the vitamin D receptor (VDR) signaling pathway - cell viability counter screen (AID 743225); also: nearly all actives have a fitted effect of over 50% in size
Procedure, shortened: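 Cells (VDR-UAS-bla HEK 293T) are plated, rested 4 h at 37C, dosed with compound and 3 nM final 1-alpha,25-dihydroxy vitamin D3, and incubated 16 h. Viability is taken from CellTiter-Glo luminescence in the reporter wells.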

[3] = qHTS assay to identify small molecule agonists of the NFkB signaling pathway (AID 1159509; active = well fitted curve in the direction sought with a large enough effect in the signal ratio in the repeat runs, not every such curve was filed as active; the % refers to the signal ratio; also: series mostly up to about 61 µM)
Procedure, shortened: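 NFkB-bla ME-180 cells with a beta-lactamase reporter under an NF-kB response element were plated overnight, treated with compounds in DMSO for 5 hr at 37 C, then loaded with FRET substrate for 1.5 hr at room temperature.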

[4] = qHTS assay to identify small molecule agonists of the endoplasmic reticulum stress response signaling pathway (AID 1159516; active = well fitted activation curve with a large enough effect in the signal ratio in the repeat runs, not every such curve was filed as active; the % refers to the signal ratio)
Procedure, shortened: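 An ESRE-bla HeLa cell assay: compounds were pin-transferred from DMSO onto overnight-plated cells and left 5 hr at 37 C. Substrate was then loaded for 2 hr at room temperature before reading fluorescence at 460 nm and 530 nm.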

[5] = qHTS assay to identify small molecule agonists of the endoplasmic reticulum stress response signaling pathway - cell viability counter screen (AID 1159517; calls by dose curve;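 also: HeLa cells carrying an ER stress response element beta-lactamase reporter; series mostly up to about 61 µM; nearly all actives have a fitted effect of over 50% in size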)
Procedure, shortened: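 Counter-screen wells were identical to the reporter wells. Cells were plated at 1,500 per well and dosed for 5 hr, then read for luminescence 30 min after CellTiter-Glo addition.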

[6] = qHTS assay to identify small molecule antagonists of the retinoid-related orphan receptor gamma (ROR-gamma) signaling pathway - cell viability counter screen (AID 1159520); also: nearly all actives have a fitted effect of over 50% in size
Procedure, shortened: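 Tet-on ROR gamma CHO cells were given compounds for 2 hr, then doxycycline hyclate at 1 uM final, and incubated 16 hr at 37 C. Viability was measured as ATP content by CellTiter-Glo luminescence.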

[7] = target: Nuclear receptor ROR-gamma (Homo sapiens) (UniProt P51449); assay: qHTS assay to identify small molecule antagonists of the retinoid-related orphan receptor gamma (ROR-gamma) signaling pathway (AID 1159521; also: nearly all actives have a fitted effect of over 50% in size; also: potency is read from the fitted curve at half-maximal effect)
Procedure, shortened: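 RORγ antagonism is scored from reduced reporter luminescence in Tet-on CHO cells. Induction used 1 uM final doxycycline hyclate for 16 h at 37 C, following a 2 h compound exposure.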

[8] = qHTS assay to identify small molecule agonists of the AP-1 signaling pathway - cell viability counter screen (AID 1159525; calls by dose curve; also: nearly all actives have a fitted effect of over 55% in size)
Procedure, shortened: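 AP-1-bla ME-180 cells in Opti-MEM with 0.5% dialyzed FBS, compound exposure 5 h at 37 C in 15-point titration. Viability read in the same wells as ATP content by CellTiter-Glo luminescence, normalised to tetra-n-octylammonium bromide and DMSO controls.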

[9] = qHTS assay to identify small molecule agonists of the AP-1 signaling pathway (AID 1159526; calls by dose curve)
[10] = target: Retinoic acid receptor RXR-alpha (Homo sapiens) (UniProt P19793); assay: qHTS assay to identify small molecule agonists of the RXR signaling pathway (AID 1159527; calls by dose curve; also: nearly all actives have a fitted effect of over 35% in size)
Procedure, shortened: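 qHTS of the Tox21 10K library in GeneBLAzer RXR-alpha HEK 293T cells carrying a beta-lactamase reporter […]; 16 hr treatment, 9-cis retinoic acid as agonist control, FRET read-out.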

[11] = qHTS assay to identify small molecule agonists of the RXR signaling pathway - cell viability counter screen (AID 1159529)
Procedure, shortened: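 Cell viability is measured by CellTiter-Glo luminescence, 30 min at room temperature, in wells already read for beta-lactamase. Engineered HEK 293T cells (RXR-alpha-UAS-bla) are dosed 16 hr at 37 C. Tetraoctyl ammonium bromide serves as positive control.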

[12] = qHTS assay to identify small molecule antagonists of the retinoid acid receptor (RAR) signaling pathway - cell viability counter screen (AID 1159551); also: nearly all actives have a fitted effect of over 35% in size; also: potency is read from the fitted curve at half-maximal effect
Procedure, shortened: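 Retinol-stimulated (1 uM final) C3RL4 cells, compound 6 h, 37 C; readout CellTiter-Glo luminescence (ATP) after 30 min RT incubation.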

[13] = qHTS assay to identify small molecule antagonists of the retinoic acid receptor (RAR) signaling pathway (AID 1159552; also: nearly all actives have a fitted effect of over 50% in size; also: potency is read from the fitted curve at half-maximal effect)
Procedure, shortened: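 Quantitative HTS in C3RL4 RARE-luciferase reporter cells. Compounds were added with 1 uM (final) retinol; luminescence was read after 6 hr.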

[14] = qHTS assay to identify small molecule agonists of the retinoic acid receptor (RAR) signaling pathway (AID 1159553); also: potency is read from the fitted curve at half-maximal effect
Procedure, shortened: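 Reporter readout comes from luciferase under RARE control in C3RL4 cells; compound exposure lasts 6 hr at 37 C in 5% CO2, and luminescence is recorded following a 30 min room-temperature incubation with reagent.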

[15] = qHTS assay to identify small molecule antagonists of the estrogen related receptor (ERR) signaling pathway - cell viability counter screen (AID 1224818);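 also: series mostly up to about 46 µM; viability measured after 17.5 h of compound exposure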
Procedure, shortened: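 After a 6 h pre-incubation, ERR cells were dosed by pin tool with compounds, positive/negative controls or DMSO alone. Following 17.5 h at 37 C and 30 min with CellTiter-Fluor, fluorescence was recorded.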

[16] = qHTS assay to identify small molecule antagonists of the estrogen related receptor signaling pathway with the pleiotropic PPARgamma coactivator (PGC) cell viability counter screen (AID 1224822;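 also: series mostly up to about 46 µM; viability read after 17.5 h compound exposure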)
Procedure, shortened: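 PGC/ERR cells were plated at 2,000 per well and allowed 6 h to settle before compound addition. Following 17.5 h at 37 C, CellTiter-Fluor reagent was added and fluorescence was read 30 min later.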

[17] = qHTS assay to identify small molecule antagonists of the estrogen related receptor (ERR) signaling pathway (AID 1224819)
Procedure, shortened: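 Luminescence readout (One-Glo, 30 min, RT) of ERR cell line after 18 h compound exposure at 37 C; cells seeded 2,000/well, pre-incubated 6 h, compounds pinned from DMSO stocks.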

[18] = qHTS assay to identify small molecule agonists of the estrogen related receptor (ERR) signaling pathway (AID 1224820)
Procedure, shortened: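 ERR reporter cells (NTP line) plated 2,000/well, incubated 6 h at 37 C/5% CO2, then pinned with compounds in DMSO and held 18 h at 37 C. One-Glo added; luminescence read after 30 min at room temperature.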

[19] = tested on: estrogen-related receptor alpha (ERRalpha) with PGC-1alpha coactivator, human; assay: qHTS assay to identify small molecule antagonists of the estrogen related receptor signaling pathway with the pleiotropic PPARgamma coactivator (PGC) (AID 1224821; calls by dose curve)
Procedure, shortened: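 Cells engineered for PGC/ERR signalling (line from NTP) were plated 6 h at 37 C/5% CO2, then exposed to DMSO-dissolved compound for 18 h at 37 C. Luciferase activity was read by One-Glo luminescence after 30 min at room temperature.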

Retinoic acid receptor RXR-alpha (Homo sapiens), sequence (P19793 whole entry, looked up): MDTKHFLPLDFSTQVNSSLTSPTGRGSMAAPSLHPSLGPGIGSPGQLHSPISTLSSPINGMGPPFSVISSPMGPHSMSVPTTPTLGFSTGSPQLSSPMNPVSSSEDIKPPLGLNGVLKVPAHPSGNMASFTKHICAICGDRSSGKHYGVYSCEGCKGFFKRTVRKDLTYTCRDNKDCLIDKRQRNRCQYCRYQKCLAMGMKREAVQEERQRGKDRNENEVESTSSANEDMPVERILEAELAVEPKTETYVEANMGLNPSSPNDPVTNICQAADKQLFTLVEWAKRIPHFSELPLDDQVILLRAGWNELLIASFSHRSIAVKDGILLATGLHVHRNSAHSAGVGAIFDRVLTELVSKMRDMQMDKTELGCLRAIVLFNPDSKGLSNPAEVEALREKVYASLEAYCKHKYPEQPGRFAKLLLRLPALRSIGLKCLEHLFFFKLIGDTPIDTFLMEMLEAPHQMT

SMILES	Potency [1]	Potency [2]	outcome [3]	outcome [4]	Potency [5]	Potency [6]	Potency [7]	Potency [8]	Potency [9]	Potency [10]	Potency [11]	Potency [12]	Potency [13]	Potency [14]	outcome [15]	outcome [16]	Potency [17]	Potency [18]	Potency [19]
O=Nc1ccc(O)cc1	inactive	inactive	inactive	inactive	inactive	inactive	inactive	inactive	inactive	inactive	inactive	inactive	inactive	inactive	–	–	–	–	–
O=[N+]([O-])c1cc(N(CCO)CCO)ccc1NCCO	inactive	inactive	inactive	inactive	inactive	–	–	inactive	inactive	inactive	–	48.5 µM (active) and 48.6 µM (active)	30.6 µM (active)	inactive	–	–	–	–	–
O=C(c1cc(O)c(O)c(O)c1)c1ccc(O)c(O)c1O	inactive	inactive	inactive	inactive	inactive	inactive	21.7 µM (active) and inactive	inactive	inactive	inactive	–	inactive	inactive	inactive	–	–	–	–	–
Cc1cc(O)cc(C)c1Cl	inactive	inactive	inactive	inactive	inactive	inactive	inactive	inactive	inactive	inactive	inactive	inactive	inactive	inactive	–	–	–	–	–
CC(=O)[C@@]1(O)CC[C@H]2[C@@H]3CCC4=CC(=O)CC[C@]4(C)[C@H]3CC[C@@]21C	inactive	inactive	inactive	inactive	inactive	inactive	inactive	inactive	inactive	–	inactive	inactive	inactive	inactive	inactive	inactive	–	–	–
Nc1nc2ncc(CNc3ccc(C(=O)N[C@@H](CCC(=O)O)C(=O)O)cc3)nc2c(=O)[nH]1	inactive	inactive	inactive	inactive	inactive	inactive	inactive	inactive	inactive	inactive	–	inactive	inactive	inactive	–	–	–	–	–
CC(C)NCC(O)COc1cccc2ccccc12 (stereo not drawn)	inactive	inactive	inactive	inactive	inactive	–	inactive	inactive	–	inactive	inactive	inactive	inactive	inactive	inactive	inactive	–	–	–
O=[N+]([O-])c1cccc(Cl)c1	inactive	inactive	inactive	inactive	inactive	inactive	inactive	inactive	inactive	inactive	–	inactive	inactive	inactive	–	–	–	–	–
CC(=O)CCc1ccccc1	inactive	inactive	inactive	inactive	inactive	inactive	inactive	inactive	inactive	inactive	inactive	inactive	inactive	inactive	–	–	–	–	–
C=C(C)C(=O)OCC(CC)(COC(=O)C(=C)C)COC(=O)C(=C)C	inactive	inactive	inactive	–	inactive	inactive	inactive	inactive	inactive	inactive	inactive	inactive	inactive	inactive	–	–	–	–	–
CC1=C(/C=C/C(C)=C/C=C/C(C)=C/CO)C(C)(C)CCC1	inactive	inactive	inactive	inactive	inactive	inactive	–	inactive	inactive	–	–	inactive	inactive	13.9 µM (active) and 32.3 µM (active)	–	–	–	–	–
O=S(=O)(O)c1cc(S(=O)(=O)O)c2c(N=Nc3ccccc3)c(O)ccc2c1	inactive	inactive	inactive	inactive	inactive	–	–	inactive	inactive	inactive	–	inactive	–	–	–	–	–	–	–
O=C(O)c1cc(-c2ccccc2)nc2ccccc12	inactive	inactive	inactive	inactive	inactive	–	–	inactive	inactive	inactive	inactive	inactive	inactive	–	inactive	inactive	inactive	inactive	inactive
c1ccc2ccccc2c1	inactive	inactive	inactive	inactive	inactive	inactive	inactive	inactive	inactive	–	inactive	inactive	inactive	inactive	–	–	–	–	–
Clc1cc(Cl)c(Cl)cc1Cl	inactive	inactive	inactive	inactive	inactive	inactive	inactive	inactive	inactive	inactive	inactive	inactive	inactive	inactive	–	–	–	–	–
CC(=O)Nc1ccc(C(=O)O)cc1	inactive	inactive	inactive	inactive	inactive	inactive	inactive	inactive	inactive	inactive	inactive	inactive	inactive	inactive	–	–	–	–	–
CS(=O)(=O)Nc1ccc([N+](=O)[O-])cc1Oc1ccccc1	inactive	inactive	inactive	inactive	inactive	inactive	–	inactive	inactive	inactive	–	inactive	–	–	–	inactive	–	inactive	–

Source: PubChem BioAssay (Tox21)
